In the library only some 2.9% were active in any assay of this set; here they are far more common.
FXN GAA850 act – increases GAA850 frataxin promoter reporter activity; activation, % at 6 µM; 360,000 compounds, 0.56% hits; HEK293 lucGAA850 FXN promoter luciferase reporter, 24 h; percent of 10 µM SAHA response; AID 540364;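 active means activation above the average of all compounds screened plus 3 SD, cutoff fixed separately per campaign, cut at about 7.5% in these data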;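 further: 0% = DMSO wells and 100% = 10 µM SAHA wells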
proKLK7 act – activators of human kallikrein-7 zymogen; purified proKLK7, EDANS-DABCYL substrate fluorescence; 100% is mature enzyme control, 0% vehicle; activation, % at 7 µM; 370,000 compounds, 0.9% hits;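 active means activation above the mean of all tested compounds plus 3 SD, computed per campaign excluding outliers beyond control limits, cut at about 13% in these data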
Target sequence (P49862 whole entry, looked up): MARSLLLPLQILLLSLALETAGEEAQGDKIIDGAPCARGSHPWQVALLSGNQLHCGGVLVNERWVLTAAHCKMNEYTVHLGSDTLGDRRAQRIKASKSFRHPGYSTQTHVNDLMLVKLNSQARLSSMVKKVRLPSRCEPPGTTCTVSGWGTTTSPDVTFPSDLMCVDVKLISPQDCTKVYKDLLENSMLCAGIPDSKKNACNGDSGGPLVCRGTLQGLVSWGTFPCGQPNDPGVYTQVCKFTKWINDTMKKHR
FAS-TE inh – blocks the thioesterase domain of human fatty acid synthase; recombinant FAS-TE, OMFH fluorogenic substrate, fluorescence endpoint; inhibition, % at 15 µM; AID 602261; 360,000 compounds, 0.67% hits;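 active means compounds whose normalised, plate-corrected inhibition of enzyme fluorescence in the single-dose primary screen is 50% or more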;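 further: 0% = DMSO with enzyme and 100% = substrate without enzyme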
SMARCA2 act – activators of SMARCA2 function. MG213 cells, MMTV-luciferase reporter, dexamethasone, overnight. activation, % at 9.1 µM. 370,000 compounds, 1% hits. AID 652017; in the data active means activation above about 7.8%;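 further: 0% = vehicle wells and 100% = reference activator wells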
FAS-TE inh conf – FAS thioesterase (human) inhibition, confirmation | 2,300 compounds, 45% hits | recombinant FAS-TE, OMFH fluorogenic substrate, fluorescence | shares compounds with FAS-TE inh | inhibition, % at 15 µM;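 active means compounds inhibiting the enzyme by at least 50% at 15 µM in any one of the replicates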;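 further: 0% = enzyme with DMSO only and 100% = wells lacking enzyme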
Active calls of the source: *; x = no result shown.

SMILES	FXN GAA850 act	proKLK7 act	FAS-TE inh	SMARCA2 act	FAS-TE inh conf
O=C(Nc1ccc(Cc2ccncc2)cc1)c1cc([N+](=O)[O-])ccc1N1CCOCC1	-7	0	82*	0	88*
O=C(CC(=O)N/N=C\c1ccc([N+](=O)[O-])cc1)NCCc1ccccc1	1	0	52*	-2	50*
O=C(COC(=O)c1cc([N+](=O)[O-])ccc1NCCO)Nc1cccc(S(=O)(=O)N2CCCC2)c1	0	0	70*	-3	69*
CCN(CC(=O)NCc1ccc(F)cc1)C(=O)c1cccnc1SC	2	0	-6	-3	x
COc1ccc([C@@H]2C[C@H]3[C@@H](CN2S(=O)(=O)c2ccccc2)C(=O)C[C@@H](c2ccc(OC)cc2)N3S(=O)(=O)c2ccccc2)cc1	x	0	76*	4	30
CN(C)c1ccc(CN(C(=O)c2ccc(Cl)c([N+](=O)[O-])c2)C2CCS(=O)(=O)C2)cc1 (stereo unspecified)	1	0	20	0	x
CC(C)c1ccc(NC(=O)CNCC(c2ccccc2)N(C)C)cc1 (stereo unspecified)	0	0	-4	-2	x
COC(=O)c1ccccc1NC(=S)N(Cc1ccc2c(c1)OCO2)Cc1cc2cc(OC)ccc2[nH]c1=O	-2	-30	68*	-4	31
O=C(Nc1cc(S(=O)(=O)N2CCOCC2)ccc1Oc1ccc(F)cc1)C1=COCCO1	0	1	6	-2	x
COc1ccc(/C=N\NC(=O)COc2ccccc2Cl)cc1Cn1nc(C)cc1C	0	1	-9	1	x
O=C(COc1ccc(Br)cc1Br)NC(=S)N1CCCc2ccccc21	2	x	-5	x	x
COC(=O)c1cc(C(=O)OCC(=O)c2ccc3c(c2)NC(=O)CO3)cc([N+](=O)[O-])c1	-1	0	57*	-2	53*
Cc1c(Cl)cccc1N1C(=O)C(N2C(=O)c3cccc([N+](=O)[O-])c3C2=O)C1c1cccs1 (stereo unspecified)	2	x	63*	x	35
COc1ccc(/C=N/n2c(-c3cc(C)[nH]n3)n[nH]c2=S)cc1OC	3	1	-1	1	x
C=CCOc1c(OC)cc(/C=N/Nc2cccc(C(=O)O)c2)c(Br)c1Br	6	1	70*	5	84*
NC(=S)N/N=C/c1ccc(-c2ccc(SC(F)F)cc2)o1	-5	-4	55*	-6	39*
Cc1ccc(Nc2nc(C(=O)N3CCC(C(=O)N4CCN(C)CC4)CC3)cs2)cc1	0	0	-5	6	x
O=C(C/C=N\OCc1ccc([N+](=O)[O-])cc1)Nc1ccc(Br)cc1	0	0	55*	-1	57*
COCCCNC(=O)C[C@H]1C[C@H](C(=O)N2CCOCC2)[C@@]2(CCC3CCCC3)c3[nH]c4cc(CCC(=O)N(C)C)ccc4c3CCN2C1=O	4	0	13	-3	x
NC(=O)COc1ccccc1	2	-1	-3	-7	x
CCOc1ccc(C(=O)COC(=O)c2cc([N+](=O)[O-])ccc2N2CCOCC2)cc1	-3	0	69*	-1	63*
C[C@]12c3[nH]c4ccccc4c3CCN1C(=O)C(CC(=O)NCc1cccc(C(F)(F)F)c1)C[C@@H]2C(=O)N1CCCCC1 (stereo partly specified)	-8	0	22	-2	x
O=C(CSc1nc2nc3c(cc2c(=O)n1-c1ccccc1)CCCC3)Nc1cccc2ccccc12	1	-2	63*	-2	17
COc1ccc(S(=O)(=O)N2CCOCC2)cc1NC(=O)c1cccc2c(=O)c(C)c(-c3ccccc3)oc12	-2	1	93*	-1	27
COc1ccc([C@@H]2[C@@H]3C(=O)N(C(C)(C)C)C(=O)[C@@H]3[C@]3(Cc4ccccc4)C(=O)N(c4cccc(F)c4)C(=O)N23)cc1	-1	0	52*	1	-4
Cc1cccc(COCC(CC(C)C)N2CCN(C(=O)c3ccc(C(C)(C)C)cc3)CCC2=O)c1 (stereo unspecified)	0	1	59*	-1	56*
COc1ccc2c(c1)c(=O)c(C(=O)c1ccccc1)cn2Cc1ccccc1	-2	1	4	-2	x
CCCC(=O)C1=C(O)C(C(=O)OC)C(C)(C)CC1=Nc1ccc(Br)cc1 (stereo unspecified)	2	0	28	0	x
O=C(Nc1c(C(=O)N2CCOCC2)cnn1-c1ccccc1)c1ccc([N+](=O)[O-])cc1	2	0	52*	-3	56*
Cc1nn(-c2ccc([N+](=O)[O-])cc2)c2c1C(c1cccc(Br)c1)N1C(=N2)C(=O)Nc2ccccc21 (stereo unspecified)	0	0	70*	-4	-37

Bioassay records as filed in PubChem.
